The source made the active and inactive calls.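 Rule for the calls: active = compounds that raised 12-lipoxygenase product formation in the cuvette follow-up test, with a fitted potency; inactive = the rest, inconclusive results apart.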
What follows are compounds tested against Polyunsaturated fatty acid lipoxygenase ALOX12 (Homo sapiens) (UniProt P18054) (assay: Activators of 12-hLO (12-human lipoxygenase): 12hLO Cuvette-Based Hit Validation Assay of Followup Compounds). Settings: purified 12-hLO, cuvette UV 234 nm product formation.
Chain of Polyunsaturated fatty acid lipoxygenase ALOX12 (Homo sapiens) (P18054 whole entry, looked up): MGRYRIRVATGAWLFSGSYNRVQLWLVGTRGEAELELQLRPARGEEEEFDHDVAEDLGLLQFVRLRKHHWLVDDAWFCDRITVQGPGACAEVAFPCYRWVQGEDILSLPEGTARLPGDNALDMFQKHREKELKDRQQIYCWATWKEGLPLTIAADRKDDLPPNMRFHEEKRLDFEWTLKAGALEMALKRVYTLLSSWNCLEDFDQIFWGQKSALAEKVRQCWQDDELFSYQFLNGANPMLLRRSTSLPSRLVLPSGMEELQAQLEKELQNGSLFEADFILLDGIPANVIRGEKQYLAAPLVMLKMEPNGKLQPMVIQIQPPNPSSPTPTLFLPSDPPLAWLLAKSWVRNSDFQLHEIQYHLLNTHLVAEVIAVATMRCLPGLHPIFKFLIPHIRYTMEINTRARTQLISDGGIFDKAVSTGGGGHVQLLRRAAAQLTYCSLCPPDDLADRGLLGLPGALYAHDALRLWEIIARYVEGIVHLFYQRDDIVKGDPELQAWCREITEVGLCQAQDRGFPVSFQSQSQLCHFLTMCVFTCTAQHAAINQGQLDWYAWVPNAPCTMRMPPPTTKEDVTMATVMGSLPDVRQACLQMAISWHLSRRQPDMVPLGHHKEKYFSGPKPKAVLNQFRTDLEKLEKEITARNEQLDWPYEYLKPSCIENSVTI
Protocol: The enzyme activity of 12-hLO was determined by a direct measurement of product formation by monitoring the absorbance at 234 nm in a 2 mL cuvette. IC50 values of inhibitors were obtained by measuring the enzymatic rate at a variety of concentrations (Carroll et al, Segraves et al). This assay was used to validate active or inconclusive putative activators identified in the primary screen (see related BioAssay AIDs). Assay Provider: Holman, T.R., University of California, Santa Cruz Screening Center PI: Austin, Christopher P. Screening Center: NIH Chemical Genomics Center
For control experiments, 2 mL of substrate buffer (10 uM arachidonic acid / 25 mM HEPES / 0.01% (v/v) Triton X-100, pH 8.0) was aliquoted in a cuvette with a magnetic stir bar. After equilibrium was ensured, an aliquot of inhibitor solvent was added (DMSO), and equilibrium was once again assured. The reaction was started by adding enzyme to the cuvette and the reaction was followed until completed. The inhibition experiments were performed as above, except the actual inhibitory compound was added instead of vehicle. To achieve an IC50, typically 5 concentrations of the inhibitor were studied. If the inhibitor concentration was constant, then five different reaction volumes were used. Step \ Parameter \ Value \ Description 1; UV-Vis; 234 nm; Equilibration 2; Reagent; 2 mL; Substrate buffer 3; UV-Vis; 234 nm; Equilibration 4; Reagent; varies; Compound 5; UV-Vis; 234 nm; Equilibration 6; Reagent; 50-200 nM; Enzyme 12-hLO 7; UV-Vis; 234 nm; Enzymatic reaction Step \ Notes 1; Blank cuvette to air. 2; 10 uM AA, 25 mM HEPES, 0.01% Triton X-100, pH 8. 3; No change in absorbance ensured. 4; Compound vehicle or compound in various concentrations depending on potency. 5; No change in absorbance ensured. 6; Enzyme concentration to achieve reaction rate between 0.02 and 0.04 AU/s. 7; Enzymatic reaction visualized until completion.
In the case of COc1cc(CNc2ccc(O)cc2)cc(Br)c1OCc1ccccc1F, the outcome is reported as “inactive”. With CC(Oc1ccc(Cl)cc1Cl)C(=O)Nc1ccc(S(=O)(=O)Nc2cnc3ccccc3n2)cc1 (centres undefined) the outcome was “inactive”. In the case of CC(Oc1ccc(Cl)cc1Cl)C(=O)NC1=NN(c2ccccc2)C(=O)C1 (centres undefined), the outcome is reported as “inactive”. In the case of O=C(Nc1nnc(C2=COCCO2)o1)c1ccc(Cl)cc1, the outcome is reported as “inactive”. With Cc1[nH]nc(-c2ccc(O)cc2O)c1Oc1ccccc1 the outcome was “inactive”. For Cc1nc(N)sc1-c1csc(N(C)c2ccc(O)cc2)n1, the outcome was “inactive”. COc1ccc(C(=O)Nc2cc(C(=O)c3ccccc3)c(C)oc2=O)cc1 was tested, and the Potency was 61.6 µM (active). In the case of CSCCC(NC(=O)c1ccc(Cl)cc1)C(=O)OCC(=O)Nc1ccc(C#N)cc1 (centres undefined), the outcome is reported as “inactive”. In the case of Oc1ccccc1-c1cc(-c2ccccc2Cl)[nH]n1, the outcome is reported as “inactive”. For O=C1c2ccccc2NC(c2ccc(Cl)cc2Cl)N1O (centres undefined), the Potency was 53.1 µM (active). With COc1cccc(-c2cnc(NCc3cc(Cl)ccc3O)n2C)c1 the outcome was “inactive”. For CCCOC(=O)c1ccc(Oc2c(-c3ccc(O)cc3O)n[nH]c2C)cc1, the outcome was “inactive”. With Oc1ccccc1-c1cc(-c2cccc(F)c2)n[nH]1 the outcome was “inactive”. In the case of COc1ccc(/C=C/c2nc(-c3ccccc3O)n[nH]2)cc1, the outcome is reported as “inactive”. In the case of O=C(/C=C/c1ccc(O)c(O)c1)c1ccc(S(=O)(=O)N2CCCCCC2)cc1, the outcome is reported as “inactive”. For COc1ccc2nc(NC(=O)c3cccc(OCc4c(C)noc4C)c3)sc2c1, the outcome was “inactive”. Cc1ccc(S(=O)(=O)Nc2nc(C)c(NC(=O)Nc3ccc(Cl)cc3Cl)s2)cc1 was tested, and the outcome was “inactive”. For COc1ccc(-c2n[nH]c(C)c2-c2ccc(Cl)cc2)c(O)c1, the outcome was “inactive”. COc1ccc(Cc2nc(C(=O)Nc3ccc(OC)cc3)cs2)cc1 was tested, and the outcome was “inactive”.
